# Assay outcomes as filed in PubChem BioAssay.
# This is a sample that favours compounds with a hit; in the whole collection about 4.3% have one here.
# Anthrax LF prot: Bacillus anthracis LF protease inhibitors, primary screen, biochemical, multiplex microsphere, MLPCN library. Lethal factor (Bacillus anthracis), P15917. multiplex microsphere protease cleavage assay. inhibition, % at 10 µM. actives 0.12% (n = 360,000). AID 588501, 2011; further: plate controls were buffer without enzyme for full effect and enzyme alone for no effect
# PfHsp40 yeast: rescue of yeast from PfHsp40 toxicity, primary screen, S. cerevisiae, ATP luminescence | actives 0.68% (n = 340,000) | AID 504582, 2011 | growth rescue, % at 12.5 µM | S. cerevisiae expressing PfHsp40, growth rescue; in the data active means growth rescue above about 28%, passing the limit was not always enough; inconclusive means no clear call, values can overlap the other calls;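 further: yeast W303a lacking pdr1 and pdr3 grown in galactose medium; growth measured after three days at 30 °C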
# BoNT A protease: BoNT/A light chain protease inhibitors, primary screen, biochemical, flow cytometry, MLPCN library; Botulinum neurotoxin type A light chain protease (Clostridium botulinum A str. ATCC 3502); multiplex microsphere protease substrate cleavage; inhibition, % at 10 µM; actives 0.17% (n = 360,000); AID 588499, 2011; further: plate controls were buffer without enzyme for full effect and enzyme alone for no effect
# MazF activator: activators of E. coli MazEF toxin-antitoxin RNase, primary screen, biochemical, fluorescence, uHTS. activation, % at 20 µM. FAM/BHQ RNA-DNA oligo cleavage fluorescence, 5 h. Endoribonuclease toxin MazF (Escherichia coli (strain K12)), P0AE70. actives 0.32% (n = 350,000). AID 504720, 2011; in the data active means activation above about 50%
# Target sequence (P0AE70 whole entry, looked up): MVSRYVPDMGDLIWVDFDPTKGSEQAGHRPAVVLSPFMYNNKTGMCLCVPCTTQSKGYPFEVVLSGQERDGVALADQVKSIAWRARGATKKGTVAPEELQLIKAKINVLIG
# BoNT-F LC inh: BoNT/F light chain protease inhibitors, primary screen, biochemical, flow cytometry, MLPCN library; Botulinum neurotoxin type F light chain protease (Clostridium botulinum); Multiplex microsphere protease cleavage assay; inhibition, % at 10 µM; actives 0.22% (n = 360,000); in the data active means inhibition above about 35%, passing the limit was not always enough; inconclusive means no clear call, values can overlap the other calls; further: plate controls were buffer without enzyme for full effect and enzyme alone for no effect
# Autofluor counter: compound fluorescence in toxin protease inhibitor counterscreen. actives 3.1% (n = 360,000). compound autofluorescence counterscreen, microsphere flow cytometry; active compounds read high. AID 624483. fluorescence intensity (test concentration not listed); in the data active means fluorescence intensity above about 16000; inconclusive means no clear call, values can overlap the other calls
# * hit, by the source's call; ? = inconclusive; . = no result shown. Unless noted, no stated cut-off is given here; in the data, active means inhibition above about 30%; inconclusive means no clear call, values can overlap the other calls; inactive means below that.
SMILES,Anthrax LF prot,PfHsp40 yeast,BoNT A protease,MazF activator,BoNT-F LC inh,Autofluor counter
Cn1c(SCc2cccc(Cl)c2)nc(C(F)(F)F)cc1=O,-6,2,2,1,3,18749*
O=C(Nc1ccc(N2CCN(C(=O)c3ccc(Cl)cc3)CC2)cc1)c1cc2ccccc2o1,0,0,-2,14,-4,21324*
O=C(COC(=O)c1cc(-c2cccs2)nc2ccccc12)NCc1ccco1,-2,1,0,-2,-2,3422
COc1ccc(N2CCN(c3nc(NCCc4ccc(OC)c(OC)c4)nc(OC)n3)CC2)cc1,-5,3,?,-6,0,22889*
Cc1cccc(NC(=O)c2cnc3n(c2=O)CCS3)c1,-4,-1,?,1,-2,20823*
CC(C)(C)C(=O)Nc1ccc(-c2cc3cc(Cl)ccc3o2)cc1,-7,0,-1,-6,6,6212
O=C(c1ccc2ccccc2c1)N1CCN(Cc2ccccc2)CC1,-1,0,-2,-6,-1,4008
COc1ccc(CCNC(=O)CSc2nnc(Cn3c(=O)sc4ccccc43)n2C)cc1OC,0,0,?,4,-2,24341*
O=C1NC[C@@H](CCCCN2CCN(Cc3ccccc3)C(=O)C2=O)N(CC2CCCCC2)C1=O,1,.,0,.,0,4221
COc1cc(/C=C2\C(=O)N(c3cccc(C(=O)O)c3)N=C2C)ccc1OCc1ccccc1,-9,.,0,-9,-1,3783
COc1ccc(C(=O)NCC(c2cccs2)N2CCOCC2)cc1OC (stereo unspecified),6,1,0,3,1,3926
CCOC(=O)c1c(CN2CCC(C)CC2)oc2ccc(OC)cc12,-2,0,0,5,-1,20393*
O=C(NCCCN1CCOCC1)c1ccc(NC(=O)C2COc3ccccc3O2)cc1 (stereo unspecified),1,1,0,14,-6,2416
CCOC(=O)NC(Nc1nc2ccccc2s1)(C(=O)OCC)C(F)(F)F (stereo unspecified),-3,-1,-6,1,-8,25071*
CC1(C)CC(=O)C(C(C2=C(O)CC(C)(C)CC2=O)c2cccc(O)c2)C(=O)C1 (stereo unspecified),-2,0,?,3,-4,20599*
CC(=O)Nc1ccc(NC(=O)C(C)OC(=O)CCSc2ccccc2Cl)cc1 (stereo unspecified),-10,0,0,3,-9,3062
CCCOc1cccc(C(=O)N(Cc2ccccc2)C2CCS(=O)(=O)C2)c1 (stereo unspecified),1,2,-2,5,1,6029
Cc1cccc(C)c1N(CC(=O)NC1CCCCC1)C(=O)c1csnn1,6,0,-2,7,-1,3588
CC1(C)OC(=O)N(CCc2ccccc2)C1(C)O (stereo unspecified),-2,-2,-4,-3,-7,25029*
CC(C)(CNC(=O)C1CCN(S(=O)(=O)c2cc([N+](=O)[O-])ccc2Cl)CC1)N1CCOCC1,1,1,-3,-2,-2,4454
O=C(Nc1ccccc1)C1CC(=O)N(Cc2ccccc2)C1 (stereo unspecified),-4,0,1,8,-5,5762
CC1CCc2cccc3c2N1c1cc(C#N)c(C#N)cc1O3 (stereo unspecified),1,0,-1,84*,0,23863*
c1ccc(-c2nc3ccccc3nc2-c2ccccn2)nc1,0,1,2,-6,3,22188*
Cc1cccc(C(=O)Oc2coc(CSc3nnc(NC(=O)C4CC4)s3)cc2=O)c1,1,-1,55*,2,-3,2570
C/C(=N\Nc1nc(N)cc(Cl)n1)c1cccc([N+](=O)[O-])c1,1,1,-1,-6,1,22572*
SMILES,Anthrax LF prot,PfHsp40 yeast,BoNT A protease,MazF activator,BoNT-F LC inh,Autofluor counter
COc1ccc(-c2cc(C(=O)N3CCN(c4ncccn4)CC3)c3ccccc3n2)c(OC)c1,-1,?,0,-13,0,2425
Cc1ccc(/C=C/C(=O)c2ccc(N3CCOCC3)cc2)s1,8,0,11,5,-1,4948
CCc1nnc2n1N=C(c1ccc(OC)cc1)CS2,-4,0,-3,9,-10,17512*
Cc1ccccc1C(=O)NNC(=O)c1cc(S(=O)(=O)N2CCOCC2)ccc1C,2,1,1,4,4,3425
CCCN1C(=O)/C(=C/c2ccc(N3CCCC3)c(C)c2)NC1=S,9,-2,11,-16,14,18761*
CCOC(=O)c1ccccc1NC(=O)c1cccs1,-6,0,-2,-1,-5,17478*
c1ccc(C2(Cn3ccc4ccccc43)OCCO2)cc1,-3,2,35*,-9,-15,24276*
CCOC(=O)C1(C)CCN1C(=O)COc1ccc(C(C)(C)C)cc1 (stereo unspecified),9,.,0,.,-2,3412
Cc1cc(C)nc(N2CCC(C(=O)NC3CCCc4ccccc43)CC2)n1 (stereo unspecified),0,0,6,3,8,19820*
N#C/C(C(=O)Oc1ccccc1)=C1\C=Cc2ccccc2N1,3,1,2,50*,9,4639
O=C(OCc1ccccc1)N1CCC2CC1c1c(Cl)cccc12 (stereo unspecified),7,32*,0,-8,-3,4097
CC(COc1ccccc1)N1CCC(CO)(Cc2ccccc2)CC1 (stereo unspecified),-7,0,0,2,5,4591
C=CCNC(=O)c1ccc(C(=O)c2ccccc2)cc1,0,-1,0,8,2,23162*
O=C(NC(=S)NNC(=O)c1cccs1)c1ccccc1,-1,19,-1,4,3,6460
CC1CCOC2(O1)C(=O)N(CN1CCN(c3ccccc3F)CC1)c1ccccc12 (stereo unspecified),-10,0,0,1,-2,9597
O=C(CCNC(=O)c1ccc(Br)o1)NCc1ccccn1,-4,-2,-5,14,-5,24852*
Cc1ccccc1C(=O)c1c[nH]c(C(=O)NCc2ccco2)c1,-12,-1,-1,12,-5,5343
CC1(C(=O)NS(=O)(=O)c2ccccc2C(F)(F)F)CCN1C(=O)CCc1ccccc1 (stereo unspecified),-5,.,0,.,3,3513
CCOC(=O)c1cnc(-n2nc(C)cc2C)nc1NCc1ccccc1,5,?,3,4,-3,?
CCN(CC)c1ccc(NC(=O)c2ccco2)cc1,-1,0,?,-2,0,20274*
O=C(Nc1ccc(N2CCN(C(=O)c3cccs3)CC2)c(Cl)c1)c1ccco1,-3,1,-3,-7,-7,16928*
